In the supplement of paper PMC10849652:
Of roughly 7,900 targets only a part is listed; those with a hit were picked by preference. About 0.6% of all pairs of compound and target were hits.

What was measured:
Assay in all cases: log2 fold change, soluble protein after heating vs DMSO (PISA); higher = thermal stabilisation; K562 cells, 10 uM, 30 min; active = over 0.2 and 3.5 SD of the protein, either way, in both replicates (recomputed)
[1] = compound: NC(=O)Nc1cc(-c2cccc(F)c2)sc1C(=O)N[C@H]1CCCNC1
Summary of the method: (§1)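 Quantification of soluble protein used TMTpro 16plex LC-MS/MS, with channel sums equalised. Samples were the supernatant after 21,000xg for 90 min of pooled aliquots from K562 cells (2×10^6 cells/mL) treated with 10 μM compound for 30 min, heated for 3 min over 48°C-58°C, and extracted in PBS with 0.5% NP-40 at 4°C. Values, from duplicates, describe thermal stability against control samples on a log2 fold-change scale.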

[2] = compound: NC(=O)c1cnc(N[C@@H]2CCCC[C@@H]2N)nc1Nc1cccc(-n2nccn2)c1
Summary of the method: as §1

[3] = compound: NC1(c2ccc(-c3nc4ccn5c(=O)[nH]nc5c4cc3-c3ccccc3)cc2)CCC1
Summary of the method: as §1

[4] = compound: NCC(=O)Nc1ccc(-n2nc(C(F)(F)F)cc2-c2ccc3c(ccc4ccccc43)c2)cc1
Summary of the method: as §1

entinostat = compound: Nc1ccccc1NC(=O)c1ccc(CNC(=O)OCc2cccnc2)cc1 [entinostat]
Summary of the method: as §1

vorinostat = compound: O=C(CCCCCCC(=O)Nc1ccccc1)NO [vorinostat]
Summary of the method: as §1

citarinostat = compound: O=C(CCCCCCNC(=O)c1cnc(N(c2ccccc2)c2ccccc2Cl)nc1)NO [citarinostat]
Summary of the method: as §1

silmitasertib = compound: O=C(O)c1ccc2c(c1)nc(Nc1cccc(Cl)c1)c1ccncc12 [silmitasertib]
Summary of the method: as §1

[5] = compound: O=C1NC(=O)C(c2cnc3ccccn23)=C1c1cn2c3c(cc(F)cc13)CN(C(=O)N1CCCCC1)CC2
Summary of the method: as §1

[6] = compound: c1cc(OCCN2CCCCC2)cc(-c2n[nH]c3ccc(-c4nnc[nH]4)cc23)c1
Summary of the method: as §1

Measured: log2 fold change

GBF1 (UniProt Q92538)
Sequence of UniProt Q92538 (Q92538 whole entry, looked up): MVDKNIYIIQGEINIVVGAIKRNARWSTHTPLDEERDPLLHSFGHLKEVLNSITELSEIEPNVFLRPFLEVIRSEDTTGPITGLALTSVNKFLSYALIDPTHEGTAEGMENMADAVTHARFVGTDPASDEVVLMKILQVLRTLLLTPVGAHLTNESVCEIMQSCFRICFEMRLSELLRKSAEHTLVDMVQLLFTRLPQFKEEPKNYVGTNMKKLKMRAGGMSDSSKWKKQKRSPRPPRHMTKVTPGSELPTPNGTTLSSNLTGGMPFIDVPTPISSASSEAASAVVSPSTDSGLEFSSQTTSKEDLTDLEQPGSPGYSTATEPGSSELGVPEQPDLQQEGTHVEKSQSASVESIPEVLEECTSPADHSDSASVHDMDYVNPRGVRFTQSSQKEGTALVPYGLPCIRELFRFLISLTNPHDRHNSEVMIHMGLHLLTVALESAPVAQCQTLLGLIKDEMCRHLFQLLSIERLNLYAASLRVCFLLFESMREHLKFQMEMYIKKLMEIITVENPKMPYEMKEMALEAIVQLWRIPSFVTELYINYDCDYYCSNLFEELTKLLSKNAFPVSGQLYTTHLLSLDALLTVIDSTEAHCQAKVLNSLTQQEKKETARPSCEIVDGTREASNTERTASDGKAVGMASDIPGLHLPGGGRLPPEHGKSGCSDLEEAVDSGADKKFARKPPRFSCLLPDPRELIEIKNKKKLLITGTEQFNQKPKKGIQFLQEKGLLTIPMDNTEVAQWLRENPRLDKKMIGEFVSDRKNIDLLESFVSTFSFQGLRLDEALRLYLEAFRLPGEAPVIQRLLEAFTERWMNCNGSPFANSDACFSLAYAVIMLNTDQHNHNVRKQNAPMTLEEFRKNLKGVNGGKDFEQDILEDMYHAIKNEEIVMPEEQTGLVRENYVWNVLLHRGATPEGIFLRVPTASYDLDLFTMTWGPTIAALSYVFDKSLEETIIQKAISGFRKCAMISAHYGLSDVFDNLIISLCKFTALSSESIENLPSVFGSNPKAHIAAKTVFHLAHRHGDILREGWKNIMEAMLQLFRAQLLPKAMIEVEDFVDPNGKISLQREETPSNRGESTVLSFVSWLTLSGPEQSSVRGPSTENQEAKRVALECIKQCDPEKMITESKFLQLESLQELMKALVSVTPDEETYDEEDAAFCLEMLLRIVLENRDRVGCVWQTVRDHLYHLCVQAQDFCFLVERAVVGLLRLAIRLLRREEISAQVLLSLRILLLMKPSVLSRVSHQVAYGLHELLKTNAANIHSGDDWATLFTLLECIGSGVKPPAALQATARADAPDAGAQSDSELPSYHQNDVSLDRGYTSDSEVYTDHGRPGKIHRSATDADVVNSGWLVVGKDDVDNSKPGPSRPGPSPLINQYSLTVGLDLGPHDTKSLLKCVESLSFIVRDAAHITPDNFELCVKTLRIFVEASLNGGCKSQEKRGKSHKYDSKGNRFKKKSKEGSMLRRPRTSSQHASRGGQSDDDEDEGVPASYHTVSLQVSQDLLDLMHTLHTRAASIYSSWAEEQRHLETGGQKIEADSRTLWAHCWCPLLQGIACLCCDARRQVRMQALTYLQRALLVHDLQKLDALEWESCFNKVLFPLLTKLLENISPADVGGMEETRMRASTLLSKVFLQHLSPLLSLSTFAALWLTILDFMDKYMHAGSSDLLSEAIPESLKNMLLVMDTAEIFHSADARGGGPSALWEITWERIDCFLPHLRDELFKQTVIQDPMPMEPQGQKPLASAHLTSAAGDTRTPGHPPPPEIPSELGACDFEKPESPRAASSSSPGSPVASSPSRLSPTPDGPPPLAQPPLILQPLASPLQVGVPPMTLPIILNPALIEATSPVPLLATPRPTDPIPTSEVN
inactive: [1] -0.026 | [2] -0.012 | [3] -0.122 | [4] -0.058 | entinostat 0.053 | vorinostat 0.144 | citarinostat 0.124 | silmitasertib -0.018 | [5] -0.001 | [6] -0.023

GTF2E1 (UniProt P29083)
inactive: [1] -0.038 | [2] -0.118 | [3] -0.122 | [4] -0.198 | entinostat 0.054 | vorinostat 0.095 | citarinostat 0.073 | silmitasertib 0.06 | [5] -0.134 | [6] -0.124

GNL1 (UniProt P36915)
Sequence of UniProt P36915 (P36915 whole entry, looked up): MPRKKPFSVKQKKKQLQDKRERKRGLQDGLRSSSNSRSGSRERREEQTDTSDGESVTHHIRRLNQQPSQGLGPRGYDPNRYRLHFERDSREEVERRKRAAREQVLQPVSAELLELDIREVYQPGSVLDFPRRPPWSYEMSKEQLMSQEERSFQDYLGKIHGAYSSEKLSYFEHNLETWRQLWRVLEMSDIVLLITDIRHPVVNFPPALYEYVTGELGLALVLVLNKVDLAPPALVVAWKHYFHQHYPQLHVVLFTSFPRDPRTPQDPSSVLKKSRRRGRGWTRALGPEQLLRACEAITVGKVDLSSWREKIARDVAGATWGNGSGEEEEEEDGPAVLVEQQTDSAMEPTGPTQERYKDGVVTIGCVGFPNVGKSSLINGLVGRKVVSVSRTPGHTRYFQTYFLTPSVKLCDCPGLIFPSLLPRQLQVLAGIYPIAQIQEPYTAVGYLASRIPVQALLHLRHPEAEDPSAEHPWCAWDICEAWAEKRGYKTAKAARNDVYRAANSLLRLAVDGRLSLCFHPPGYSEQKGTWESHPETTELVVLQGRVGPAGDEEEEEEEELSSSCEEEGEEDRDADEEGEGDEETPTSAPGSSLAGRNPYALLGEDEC
inactive: [1] -0.045 | [2] -0.071 | [3] -0.114 | [4] -0.019 | entinostat 0.001 | vorinostat 0.008 | citarinostat 0.022 | silmitasertib -0.021 | [5] -0.005 | [6] -0.011

FARS2 (UniProt O95363)
Sequence of UniProt O95363 (O95363 whole entry, looked up): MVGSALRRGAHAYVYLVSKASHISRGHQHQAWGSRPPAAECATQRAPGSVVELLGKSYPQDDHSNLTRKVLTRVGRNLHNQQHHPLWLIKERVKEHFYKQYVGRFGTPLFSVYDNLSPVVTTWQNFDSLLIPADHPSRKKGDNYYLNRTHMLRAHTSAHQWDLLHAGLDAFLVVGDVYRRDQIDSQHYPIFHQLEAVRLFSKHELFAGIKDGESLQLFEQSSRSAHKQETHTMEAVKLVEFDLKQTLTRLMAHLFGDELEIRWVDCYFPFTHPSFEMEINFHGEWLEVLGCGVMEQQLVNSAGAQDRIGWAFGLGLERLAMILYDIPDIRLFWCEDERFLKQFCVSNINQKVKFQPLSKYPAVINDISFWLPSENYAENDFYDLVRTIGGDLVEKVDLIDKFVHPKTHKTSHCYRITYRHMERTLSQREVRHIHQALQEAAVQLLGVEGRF
inactive: [1] -0.006 | [2] 0.003 | [3] -0.222 | [4] 0.012 | entinostat 0.028 | vorinostat 0.073 | citarinostat 0.022 | silmitasertib -0.027 | [5] -0.11 | [6] 0.005

HPCAL1 (UniProt P37235)
inactive: [1] 0.033 | [2] -0.014 | [3] -0.152 | [4] -0.032 | entinostat 0.006 | vorinostat -0.018 | citarinostat 0.032 | silmitasertib 0.028 | [5] -0.03 | [6] -0.032

HBA1 (UniProt P69905)
inactive: [1] 0.016 | [2] 0.032 | [3] 0.003 | [4] 0.103 | entinostat 0.059 | vorinostat -0.031 | citarinostat 0.007 | silmitasertib -0.036 | [5] -0.037 | [6] 0.012

GSTP1 (UniProt P09211)
inactive: [1] -0.044 | [2] -0.01 | [3] -0.056 | [4] 0.001 | entinostat -0.006 | vorinostat -0.012 | citarinostat 0.034 | silmitasertib -0.038 | [5] -0.005 | [6] -0.013

HBZ (UniProt P02008)
Sequence of UniProt P02008 (P02008 whole entry, looked up): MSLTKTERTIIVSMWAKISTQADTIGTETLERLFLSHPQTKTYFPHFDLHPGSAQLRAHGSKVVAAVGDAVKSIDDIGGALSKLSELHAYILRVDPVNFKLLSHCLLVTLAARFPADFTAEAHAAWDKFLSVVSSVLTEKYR
inactive: [1] 0.03 | [2] -0.042 | [3] 0 | [4] 0.026 | entinostat 0.059 | vorinostat -0.022 | citarinostat 0.027 | silmitasertib -0.019 | [5] -0.055 | [6] -0.018

HNRNPC isoform 2 (UniProt P07910)
inactive: [1] -0.032 | [2] -0.049 | [3] 0.568 | [4] -0.037 | entinostat 0.148 | vorinostat -0.041 | citarinostat -0.062 | silmitasertib 0.199 | [5] 0.104 | [6] -0.252

GLIPR2 (UniProt Q9H4G4)
Sequence of UniProt Q9H4G4 (Q9H4G4 whole entry, looked up): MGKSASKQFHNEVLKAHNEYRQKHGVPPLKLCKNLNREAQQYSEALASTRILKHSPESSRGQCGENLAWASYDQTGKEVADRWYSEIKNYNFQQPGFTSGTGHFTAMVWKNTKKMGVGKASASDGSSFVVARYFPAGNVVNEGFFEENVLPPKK
inactive: [1] -0.038 | [2] -0.058 | [3] -0.101 | [4] -0.071 | entinostat 0.058 | vorinostat 0.032 | citarinostat -0.029 | silmitasertib 0.112 | [5] -0.017 | [6] -0.037

HTATIP2 isoform 3 (UniProt Q9BUP3)
Sequence of UniProt Q9BUP3 (Q9BUP3 whole entry, looked up): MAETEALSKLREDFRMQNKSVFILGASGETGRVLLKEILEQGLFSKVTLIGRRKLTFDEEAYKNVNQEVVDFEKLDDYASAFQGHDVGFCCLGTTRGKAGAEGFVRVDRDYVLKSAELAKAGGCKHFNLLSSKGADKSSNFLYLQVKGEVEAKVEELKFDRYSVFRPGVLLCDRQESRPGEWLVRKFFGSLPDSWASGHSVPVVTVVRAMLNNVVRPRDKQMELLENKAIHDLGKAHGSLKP
inactive: [1] -0.047 | [2] 0.036 | [3] -0.07 | [4] -0.037 | entinostat -0.006 | vorinostat 0.038 | citarinostat 0.05 | silmitasertib 0.01 | [5] -0.066 | [6] -0.045

GOLGB1 isoform 2 (UniProt Q14789)
inactive: [1] 0.106 | [2] -0.062 | [3] -0.044 | [4] 0.026 | entinostat 0.024 | vorinostat -0.019 | citarinostat -0.008 | silmitasertib 0.009 | [5] 0.039 | [6] 0.167

GCLM (UniProt P48507)
inactive: [1] -0.028 | [2] 0.073 | [3] -0.088 | [4] -0.075 | entinostat 0.093 | vorinostat 0.051 | citarinostat 0.074 | silmitasertib 0.077 | [5] -0.022 | [6] -0.004

GSTM4 (UniProt Q03013)
inactive: [1] -0.071 | [2] -0.046 | [3] -0.121 | [4] 0.023 | entinostat -0.068 | vorinostat -0.013 | citarinostat -0.079 | silmitasertib 0.137 | [5] 0.151 | [6] 0.199

GID4 (UniProt Q8IVV7)
active: entinostat 0.289
inactive: [1] -0.165 | [2] -0.03 | [3] -0.032 | [4] -0.146 | vorinostat -0.074 | citarinostat 0.006 | silmitasertib 0.118 | [5] -0.017 | [6] -0.052

GNL3 (UniProt Q9BVP2)
inactive: [1] 0.08 | [2] -0.061 | [3] -0.098 | [4] -0.088 | entinostat -0.069 | vorinostat -0.131 | citarinostat 0.134 | silmitasertib -0.066 | [5] -0.027 | [6] 0.041

FDXR isoform 7 (UniProt P22570)
inactive: [1] -0.03 | [2] -0.044 | [3] -0.083 | [4] -0.082 | entinostat -0.006 | vorinostat 0.084 | citarinostat 0.031 | silmitasertib -0.034 | [5] -0.197 | [6] -0.11

GYS1 (UniProt P13807)
inactive: [1] -0.05 | [2] -0.027 | [3] 0.05 | [4] 0.091 | entinostat -0.077 | vorinostat -0.125 | citarinostat -0.103 | silmitasertib 0.05 | [5] -0.002 | [6] -0.301

HSPA8 (UniProt P11142)
inactive: [1] -0.006 | [2] 0.011 | [3] 0.018 | [4] 0.012 | entinostat -0.009 | vorinostat -0.01 | citarinostat -0.026 | silmitasertib -0.015 | [5] 0.003 | [6] -0.034

GTF2A2 (UniProt P52657)
Sequence of UniProt P52657 (P52657 whole entry, looked up): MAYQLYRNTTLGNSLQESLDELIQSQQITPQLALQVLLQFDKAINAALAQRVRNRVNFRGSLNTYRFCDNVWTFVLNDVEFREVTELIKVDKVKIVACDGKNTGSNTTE
inactive: [1] 0.023 | [2] -0.028 | [3] -0.038 | [4] -0.008 | entinostat 0.03 | vorinostat -0.044 | citarinostat 0.058 | silmitasertib -0.008 | [5] -0.014 | [6] 0

FDPS (UniProt P14324)
inactive: [1] 0.009 | [2] -0.136 | [3] -0.48 | [4] -0.14 | entinostat 0.001 | vorinostat 0.215 | citarinostat 0.142 | silmitasertib -0.108 | [5] -0.026 | [6] -0.069

FIBP (UniProt O43427)
inactive: [1] -0.018 | [2] 0.023 | [3] 0.011 | [4] -0.117 | entinostat -0.005 | vorinostat -0.067 | citarinostat 0.297 | silmitasertib -0.05 | [5] -0.031 | [6] -0.106

GALNT1 (UniProt Q10472)
Sequence of UniProt Q10472 (Q10472 whole entry, looked up): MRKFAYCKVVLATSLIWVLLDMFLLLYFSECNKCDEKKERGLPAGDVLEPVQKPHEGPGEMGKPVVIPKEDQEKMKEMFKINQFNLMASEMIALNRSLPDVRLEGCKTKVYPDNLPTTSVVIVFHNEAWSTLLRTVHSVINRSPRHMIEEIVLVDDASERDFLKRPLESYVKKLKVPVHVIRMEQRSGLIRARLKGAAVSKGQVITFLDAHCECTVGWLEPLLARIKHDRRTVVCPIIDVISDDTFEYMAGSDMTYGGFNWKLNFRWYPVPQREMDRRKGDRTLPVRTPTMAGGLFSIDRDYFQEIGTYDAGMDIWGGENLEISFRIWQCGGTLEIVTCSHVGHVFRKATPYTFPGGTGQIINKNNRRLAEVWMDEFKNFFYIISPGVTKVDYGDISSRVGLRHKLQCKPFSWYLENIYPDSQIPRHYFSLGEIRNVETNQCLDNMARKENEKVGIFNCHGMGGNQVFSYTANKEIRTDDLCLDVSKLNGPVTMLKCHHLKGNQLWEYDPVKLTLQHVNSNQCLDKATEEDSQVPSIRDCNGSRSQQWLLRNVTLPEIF
inactive: [1] -0.016 | [2] -0.012 | [3] -0.068 | [4] -0.016 | entinostat -0.027 | vorinostat 0.067 | citarinostat 0.011 | silmitasertib -0.007 | [5] -0.121 | [6] 0.046

GNG5 (UniProt P63218)
Sequence of UniProt P63218 (P63218 whole entry, looked up): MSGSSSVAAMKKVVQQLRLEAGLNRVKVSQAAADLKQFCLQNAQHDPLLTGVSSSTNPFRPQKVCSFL
inactive: [1] -0.029 | [2] 0.071 | [3] 0.056 | [4] 0.086 | entinostat 0.082 | vorinostat -0.127 | citarinostat -0.021 | silmitasertib 0.017 | [5] -0.156 | [6] -0.057

HHEX (UniProt Q03014)
inactive: [1] 0.04 | [2] 0.084 | [3] -0.054 | entinostat 0.045 | vorinostat 0.012 | citarinostat 0.029 | silmitasertib -0.018 | [5] 0.006 | [6] -0.016
active: [4] 0.568

HNRNPUL2 (UniProt Q1KMD3)
inactive: [1] -0.04 | [2] 0.02 | [3] 0.153 | [4] 0.017 | entinostat -0.026 | vorinostat -0.004 | citarinostat -0.077 | silmitasertib 0.046 | [5] 0.15 | [6] -0.104

GNAI3 (UniProt P08754)
inactive: [1] -0.016 | [2] 0.022 | [3] -0.046 | [4] 0.003 | entinostat -0.04 | vorinostat -0.016 | citarinostat -0.018 | silmitasertib 0.052 | [5] -0.027 | [6] -0.076

HDGFL2 (UniProt Q7Z4V5)
Sequence of UniProt Q7Z4V5 (Q7Z4V5 whole entry, looked up): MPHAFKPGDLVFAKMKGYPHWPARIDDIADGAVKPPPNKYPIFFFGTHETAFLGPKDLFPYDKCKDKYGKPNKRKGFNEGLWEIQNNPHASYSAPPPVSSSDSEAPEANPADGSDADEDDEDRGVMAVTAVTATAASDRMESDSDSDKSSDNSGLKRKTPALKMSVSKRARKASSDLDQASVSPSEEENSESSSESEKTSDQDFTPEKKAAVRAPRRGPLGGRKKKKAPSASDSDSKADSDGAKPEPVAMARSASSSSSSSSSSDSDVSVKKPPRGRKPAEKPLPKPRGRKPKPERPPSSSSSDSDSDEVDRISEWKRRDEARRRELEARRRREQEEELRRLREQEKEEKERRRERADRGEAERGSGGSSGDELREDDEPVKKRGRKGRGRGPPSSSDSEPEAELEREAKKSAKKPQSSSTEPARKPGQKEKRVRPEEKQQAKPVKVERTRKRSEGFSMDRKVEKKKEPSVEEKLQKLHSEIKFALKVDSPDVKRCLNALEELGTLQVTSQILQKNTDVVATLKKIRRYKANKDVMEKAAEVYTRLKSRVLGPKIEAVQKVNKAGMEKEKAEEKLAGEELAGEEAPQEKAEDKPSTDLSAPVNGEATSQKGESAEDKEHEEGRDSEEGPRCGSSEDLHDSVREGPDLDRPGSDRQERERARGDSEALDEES
inactive: [2] -0.05 | [3] -0.022 | [4] -0.052 | entinostat -0.139 | vorinostat 0.024 | citarinostat -0.032 | silmitasertib 0.033 | [5] -0.093 | [6] -0.018
active: [1] -0.273

FKBP7 (UniProt Q9Y680)
inactive: [1] -0.034 | [2] -0.017 | [3] 0.005 | [4] -0.037 | entinostat -0.029 | vorinostat -0.017 | citarinostat -0.02 | silmitasertib 0.079 | [5] 0.008 | [6] -0.097

HMGN1 (UniProt P05114)
Sequence of UniProt P05114 (P05114 whole entry, looked up): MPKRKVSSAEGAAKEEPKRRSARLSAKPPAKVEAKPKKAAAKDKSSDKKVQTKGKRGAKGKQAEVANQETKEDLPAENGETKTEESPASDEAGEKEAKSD
inactive: [1] 0 | [2] 0.024 | [3] 0.144 | [4] 0.03 | entinostat -0.053 | vorinostat -0.048 | citarinostat -0.096 | silmitasertib 0.037 | [5] -0.003 | [6] -0.023
